# Test results taken from PubChem BioAssay (NCATS).
# Inconclusive results are not listed. Activity calls are given as the source filed them. Unless noted, calls follow the shape of the dose curve; as a rule, active = well fitted inhibition curve with a large enough effect; inconclusive = small, poorly fitted or top-dose-only effect; inactive = no such curve, though single readings can be large or run the other way.
# Legend:
# [1] = High-throughput drug toxicity screening in the BPDCN cell line Gen2.2 (AID 1224824; call rule not given here;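 also: cells exposed to compounds for 48 h before reading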); conditions: Gen2.2 BPDCN cells; at 45.8 µM (top of the series)
# Method in brief: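 Gen2.2, 500 cells/well, phenol red-free RPMI/10% FBS/Pen-Strep; 48 h cpd, 37 °C/5% CO2; CTG lum, 15 min RT. Norm: DMSO = 100%, bortezomib 9.2 uM final = 0%.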
# [2] = High-throughput drug toxicity screening in the BPDCN cell line Cal-1 (AID 1224825; call rule not given here); conditions: Cal-1 BPDCN cell viability, qHTS; at 45.8 µM (top of the series)
# Method in brief: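 500 Cal-1 cells/well, RPMI + glutamine + 10% FBS (phenol red-free); cpd added by pin tool; 48 h, 37C, 5% CO2; CTG 15 min RT, lumi read. Normalised: DMSO 100%, bortezomib 9.2 uM 0%.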
# [3] = qHTS assay for measurement of the activity of small molecule inhibitors on Zika virus induced Caspase-3 activity in human iPSC derived neural progenitor cells (hNPCs) (AID 1224857); also: nearly all actives have a fitted effect of over 65% in size; also: potency is read from the fitted curve at half-maximal effect
# Method in brief: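 In medium with heparin 2 ug/ml and cyclopamine 2 uM, hNPCs (350 cells/well) received compound for one hour and then Zika virus at 2 FFU/cell; caspase activity was measured by Caspase-Glo 3/7 luminescence 6 h post-infection.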
# [4] = qHTS assay for measurement of the activity of small molecule inhibitors on Zika virus induced Caspase-3 activity in human astrocytoma cells (AID 1224859);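 also: plate controls were ZIKV-infected untreated cells for no effect and uninfected cells for full effect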
# Method in brief: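 A cell-based luminescent caspase-3/7 assay used SNB-19 cells infected with ZIKV (2 FFU/cell) for 6 h following 1 h compound pretreatment.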
# [5] = qHTS Screen of the MIPE 4.0 Collection Against Ewings Sarcoma (RDES) (AID 1259252); also: nearly all actives have a fitted effect of over 35% in size; also: potency is read from the fitted curve at half-maximal effect
# Method in brief: (§1)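 Cells plated in serum-containing RPMI (5% FBS) and treated with compound dilutions for 48 h. Readout luminescent viability; normalization relied on vehicle (no inhibition) and media-only columns (full inhibition).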
# [6] = qHTS Screen of the MIPE 4.0 Collection Against Ewings Sarcoma (EW8) (AID 1259255); also: nearly all actives have a fitted effect of over 35% in size; also: potency is read from the fitted curve at half-maximal effect;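 as to viability: 100% = DMSO-treated cells and 0% = medium-only wells without cells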
# Method in brief: as §1
# [7] = qHTS Screen of the MIPE 4.0 Collection Against Ewings Sarcoma (TC32) (AID 1259256); also: nearly all actives have a fitted effect of over 45% in size; also: potency is read from the fitted curve at half-maximal effect
# Method in brief: as §1
# [8] = qHTS Screen of the MIPE 4.0 Collection Against Ewings Sarcoma (TC71) (AID 1259253);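 also: 100% = DMSO-treated cells and 0% = medium-only wells without cells; nearly all actives have a fitted effect of over 40% in size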
# Method in brief: as §1
compound,measurement,setting,value
CC1=NN=C(c2ccc(N)cc2)c2cc3c(cc2C1)OCO3,"cell viability, % of control (lower = more cytotoxic)",[1],244%
same,viability (% of control),[2],12.1%
same,Potency,[3],inactive
same,Potency,[4],inactive
same,Potency,[5],inactive
same,Potency,[6],inactive
same,Potency,[7],inactive
N=c1c2c(-c3ccccc3)c(-c3ccccc3)n(Cc3ccccc3)c2ncn1C1CCC(O)CC1 (configuration not stated),"cell viability, % of control (lower = more cytotoxic)",[1],130%
same,viability (% of control),[2],11.7%
same,Potency,[3],inactive
same,Potency,[4],inactive
same,Potency,[5],1180 nM (active)
same,Potency,[7],662 nM (active)
COCC1(CO)C(=O)C2CCN1CC2 (configuration not stated),"cell viability, % of control (lower = more cytotoxic)",[1],4.6%
same,viability (% of control),[2],2.52%
same,Potency,[3],inactive
same,Potency,[4],inactive
same,Potency,[5],2090 nM (active)
same,Potency,[6],2640 nM (active)
same,Potency,[7],2350 nM (active)
Cc1ccccc1-n1c(Cn2ncc3c(N)ncnc32)nc2cccc(C)c2c1=O,"cell viability, % of control (lower = more cytotoxic)",[1],28.1%
same,viability (% of control),[2],17.1%
same,Potency,[3],inactive
same,Potency,[4],inactive
same,Potency,[5],10500 nM (active)
same,Potency,[6],26400 nM (active)
same,Potency,[7],11800 nM (active)
CC(C)(O)C=CC(=O)[C@](C)(O)[C@H]1[C@H](O)C[C@]2(C)[C@@H]3CC=C4[C@@H](C=C(O)C(=O)C4(C)C)[C@]3(C)C(=O)C[C@@]12C,"cell viability, % of control (lower = more cytotoxic)",[1],4.04%
same,viability (% of control),[2],2.59%
same,Potency,[3],inactive
same,Potency,[4],inactive
same,Potency,[5],590 nM (active)
same,Potency,[6],118 nM (active)
same,Potency,[7],41.8 nM (active)
COc1cc([C@@H]2c3cc4c(cc3[C@@H](O)C3COC(=O)C32)OCO4)cc(OC)c1O (some centres not stated),"cell viability, % of control (lower = more cytotoxic)",[1],6.47%
same,viability (% of control),[2],5.19%
same,Potency,[3],inactive
same,Potency,[4],inactive
same,Potency,[5],23.5 nM (active)
same,Potency,[6],26.4 nM (active)
same,Potency,[7],inactive
CC[C@@H]1[C@@H](C)O[C@@](O)([C@@H](C)[C@H](O)[C@H](C)[C@H]2OC(=O)C=CC=C[C@@H](C)[C@@H]([C@@H](C)[C@@H](O)[C@H](C)[C@@]3(O)C[C@H](O[C@H]4C[C@H](O)[C@H](O)[C@H](C)O4)[C@H](CC)[C@@H](C)O3)OC(=O)C=CC=C[C@@H]2C)C[C@H]1O[C@H]1C[C@H](O)[C@H](O)[C@H](C)O1,"cell viability, % of control (lower = more cytotoxic)",[1],11.5%
same,viability (% of control),[2],3.46%
same,Potency,[3],inactive
same,Potency,[4],inactive
same,Potency,[5],662 nM (active)
same,Potency,[6],590 nM (active)
same,Potency,[7],662 nM (active)
CC(C)[C@H]1C(=O)N[C@H](CO)Cc2c[nH]c3cccc(c23)N1C,"cell viability, % of control (lower = more cytotoxic)",[1],391%
same,viability (% of control),[2],82.8%
same,Potency,[3],23500 nM (active)
same,Potency,[4],inactive
same,Potency,[8],inactive
same,Potency,[6],inactive
same,Potency,[7],166 nM (active)
CCCCCC[C@H]1C(=O)O[C@H](C)[C@H](NC(=O)c2cccc(NC=O)c2O)C(=O)O[C@@H](C)[C@@H]1OC(=O)CC(C)C,"cell viability, % of control (lower = more cytotoxic)",[1],177%
same,viability (% of control),[2],85.6%
same,Potency,[3],inactive
same,Potency,[4],inactive
same,Potency,[5],41.8 nM (active)
same,Potency,[6],105 nM (active)
same,Potency,[7],83.3 nM (active)
CC(=O)O[C@@]12CO[C@H]1C[C@H](O)[C@@]1(C)C(=O)[C@H](O)C3=C(C)[C@@H](O)C[C@@](O)([C@@H](OC(=O)c4ccccc4)[C@@H]21)C3(C)C,"cell viability, % of control (lower = more cytotoxic)",[1],42%
same,viability (% of control),[2],20.6%
same,Potency,[3],inactive
same,Potency,[4],inactive
same,Potency,[5],2350 nM (active)
same,Potency,[6],2350 nM (active)
CCCC[N+]1(C)[C@H]2CC(OC(=O)[C@H](CO)c3ccccc3)C[C@H]1[C@H]1O[C@H]12 (some centres not stated),"cell viability, % of control (lower = more cytotoxic)",[1],119%
same,viability (% of control),[2],120%
same,Potency,[4],inactive
same,Potency,[5],inactive
same,Potency,[8],inactive
same,Potency,[6],inactive
same,Potency,[7],inactive
CN[C@@H]1Cc2cccc3[nH]c(=O)n(c23)C1,"cell viability, % of control (lower = more cytotoxic)",[1],231%
same,viability (% of control),[2],119%
same,Potency,[3],inactive
same,Potency,[5],inactive
same,Potency,[8],inactive
same,Potency,[6],inactive
same,Potency,[7],inactive
CCc1c(C(=O)C(N)=O)c2c(OCC(=O)O)cccc2n1Cc1ccccc1,"cell viability, % of control (lower = more cytotoxic)",[1],114%
same,viability (% of control),[2],115%
same,Potency,[4],inactive
COc1ccc(CC2NCCc3cc(OC)c(OC)cc32)cc1OC (configuration not stated),"cell viability, % of control (lower = more cytotoxic)",[1],150%
same,viability (% of control),[2],102%
same,Potency,[4],inactive
same,Potency,[5],23500 nM (active)
same,Potency,[6],inactive
same,Potency,[7],inactive
CC(=O)OCC1=C(C(=O)O)N2C(=O)[C@@H](N)[C@@H]2SC1,"cell viability, % of control (lower = more cytotoxic)",[1],68.5%
same,viability (% of control),[2],15.5%
same,Potency,[3],inactive
same,Potency,[5],inactive
same,Potency,[8],inactive
same,Potency,[6],inactive
same,Potency,[7],inactive
CC1(N2CCC(n3c([C@@H]4CCCNC4)nc4ccccc43)CC2)CCCCCCC1,"cell viability, % of control (lower = more cytotoxic)",[1],17.2%
same,viability (% of control),[2],5.69%
same,Potency,[3],inactive
same,Potency,[6],10500 nM (active)
same,Potency,[7],9350 nM (active)
C[C@]12CC[C@H](O)CC1=CC[C@H]1[C@H]3CCC(=O)[C@@]3(C)CC[C@@H]12,"cell viability, % of control (lower = more cytotoxic)",[1],136%
same,viability (% of control),[2],104%
same,Potency,[3],inactive
same,Potency,[5],4180 nM (active)
same,Potency,[6],16600 nM (active)
same,Potency,[7],16600 nM (active)
CCOC(=O)c1cncn1[C@H](C)c1ccccc1,"cell viability, % of control (lower = more cytotoxic)",[1],124%
same,viability (% of control),[2],105%
same,Potency,[3],inactive
same,Potency,[6],inactive
same,Potency,[7],inactive
O=c1[nH]c2ccccc2n1C1CCN(Cc2ccc(-c3[nH]c4cc5ncnc5cc4nc3-c3ccccc3)cc2)CC1,"cell viability, % of control (lower = more cytotoxic)",[1],4.84%
same,viability (% of control),[2],3.61%
same,Potency,[3],inactive
same,Potency,[5],23500 nM (active)
same,Potency,[6],18700 nM (active)
same,Potency,[7],20900 nM (active)
CC(=Cc1csc(C)n1)[C@@H]1C[C@H]2O[C@@H]2CCC[C@H](C)[C@@H](O)[C@@H](C)C(=O)C(C)(C)[C@@H](O)CC(=O)O1,"cell viability, % of control (lower = more cytotoxic)",[1],50.1%
same,viability (% of control),[2],26.8%
same,Potency,[4],inactive
same,Potency,[5],inactive
same,Potency,[8],inactive
same,Potency,[6],inactive
same,Potency,[7],inactive
